From PubChem BioAssay (Tox21)
Records with an inconclusive call do not appear. Calls of active or inactive are those of the source. Unless noted, calls come from the whole dose curve; as a rule, active = well fitted curve in the direction sought with a large enough effect in the repeat runs; inconclusive = weak or mixed curves; inactive = no such curve, though single readings can be large; an effect the other way counts as inactive or inconclusive.

Assays:
[1] = qHTS assay to identify aromatase inhibitors - cell viability counter screen (AID 743084);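 note: cells stimulated with testosterone during compound exposure; nearly all actives have a fitted effect of over 55% in size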
[2] = biological target: Aryl hydrocarbon receptor (Homo sapiens) (UniProt P35869); experiment: qHTS assay to identify small molecule that activate the aryl hydrocarbon receptor (AhR) signaling pathway (AID 743085);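 note: HG2L7.5c1 human HepG2 liver cells with stably integrated DRE-driven firefly reporter; series mostly up to about 70 µM; nearly all actives have a fitted effect of over 15% in size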
In short: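 Compounds were tested in HepG2 hepatocellular carcinoma cells harbouring a stably integrated luciferase gene under control of 20 DREs. Increased reporter signal after 24 h treatment at 37C was taken as AhR activation.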

[3] = biological target: Peroxisome proliferator-activated receptor gamma (Homo sapiens) (UniProt P37231); experiment: qHTS assay to identify small molecule agonists of the peroxisome proliferator-activated receptor gamma (PPARg) signaling pathway (AID 743094; active = well fitted activation curve with a large enough effect in the signal ratio in the repeat runs, not every such curve was filed as active; the % refers to the signal ratio)
In short: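 Agonist activity was taken from a beta-lactamase reporter (FRET substrate, 1 h at room temperature) in HEK293H cells carrying a PPARg UAS-bla construct. Compounds in DMSO were incubated 17 h at 37C after a 5 h cell pre-incubation.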

[4] = biological target: Peroxisome proliferator-activated receptor gamma (Homo sapiens) (UniProt P37231); experiment: qHTS assay to identify small molecule antagonists of the peroxisome proliferator-activated receptor gamma (PPARg) signaling pathway (AID 743191; calls by dose curve; note: series mostly up to about 63 µM; nearly all actives have a fitted effect of over 30% in size)
In short: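 GeneBLAzer PPARg UAS-bla HEK293H cells carrying a UAS-driven beta-lactamase reporter were plated at 3000 cells/well, preincubated 5 h at 37C, then given compound for 17 h at 37C; LiveBLAzer B/G FRET substrate was read after 1 h at room temperature.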

[5] = qHTS assay to identify small molecule antagonists of the peroxisome proliferator-activated receptor gamma (PPARg) signaling pathway - cell viability counter screen (AID 743194); conditions: Potency: co-treated with 50 nM rosiglitazone unless noted; note: nearly all actives have a fitted effect of over 55% in size
In short: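 PPARg-UAS-bla HEK293H cells were plated, rested 5 h at 37 C, then treated with compounds plus rosiglitazone (50 nM final) for 17 h at 37 C; viability was then read by CellTiter-Glo luminescence after 30 min at room temperature.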

[6] = qHTS assay for small molecule agonists of the antioxidant response element (ARE) signaling pathway (AID 743202; active = well fitted activation curve with a large enough effect in the signal ratio in the repeat runs, not every such curve was filed as active; the % refers to the signal ratio)
In short: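 Following a 16 h, 37 C exposure of reporter HepG2 cells (ARE-driven beta-lactamase, 2,000 cells/well) to compounds, FRET substrate was applied for 2 h at room temperature and fluorescence intensity recorded.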

[7] = qHTS assay for small molecule agonists of the antioxidant response element (ARE) signaling pathway - cell viability counter screen (AID 743203; calls by dose curve; note: nearly all actives have a fitted effect of over 55% in size)
In short: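 Viability counter screen: CellTiter-Glo luminescence, read after 30 min at room temperature, in ARE-bla HepG2 wells. Compound exposure lasted 16 h at 37C/5% CO2, following a 5 h pre-incubation of the cells after plating.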

[8] = qHTS assay for small molecule activators of the heat shock response signaling pathway - cell viability counter screen (AID 743209); note: nearly all actives have a fitted effect of over 50% in size
In short: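 Cytotoxicity counter screen run in the same wells as the heat-shock bla reporter assay: HeLa HSE-bla cells, 5 h compound exposure at 37 C, viability read by CellTiter-Glo luminescence.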

[9] = qHTS assay for small molecule activators of the heat shock response signaling pathway (AID 743210; active = well fitted activation curve with a large enough effect in the signal ratio in the repeat runs, with a control signal flat, not every such curve was filed as active; the % refers to the signal ratio; note: series mostly up to about 63 µM)
In short: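 Heat shock element–beta-lactamase HeLa reporter cells; qHTS with compounds for 5 h at 37 C; detection by FRET substrate fluorescence after 2.5 h at RT.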

[10] = qHTS assay to identify small molecule agonists of the peroxisome proliferator-activated receptor delta (PPARd) signaling pathway - cell viability counter screen (AID 743211); note: nearly all actives have a fitted effect of over 55% in size
In short: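 Counter screen for cytotoxicity run in parallel with the PPARd reporter screen. Beta-lactamase reporter HEK293H cells exposed to compounds 17 h; ATP-based CellTiter-Glo luminescence quantified viability.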

[11] = biological target: Peroxisome proliferator-activated receptor delta (Homo sapiens) (UniProt Q03181); experiment: qHTS assay to identify small molecule agonists of the peroxisome proliferator-activated receptor delta (PPARd) signaling pathway (AID 743212; calls by dose curve)
In short: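 Beta-lactamase reporter read by fluorescence (LiveBLAzer B/G FRET, 2 h, room temperature). Test agents, in DMSO, incubated at 37 C with PPARd-bla HEK293H cells.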

[12] = qHTS assay to identify small molecule antagonists of the peroxisome proliferator-activated receptor delta (PPARd) signaling pathway - cell viability counter screen (AID 743213); note: nearly all actives have a fitted effect of over 50% in size
In short: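 In this counter screen, HEK293H cells carrying a UAS-beta-lactamase reporter are co-treated with test compounds and 300 nM L165041 (final) for 17 h at 37 C; cell viability is quantified by CellTiter-Glo luminescence.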

[13] = biological target: Peroxisome proliferator-activated receptor delta (Homo sapiens) (UniProt Q03181); experiment: qHTS assay to identify small molecule antagonists of the peroxisome proliferator-activated receptor delta (PPARd) signaling pathway (AID 743215; active = well fitted inhibition curve with a large enough effect in the signal ratio in the repeat runs, not every such curve was filed as active; the % refers to the signal ratio;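 note: cells stimulated with agonist L165041 at 300 nM final during compound exposure; series mostly up to about 62 µM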)
In short: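 Agonist L165041 (300 nM final) added with compound to PPARd-bla HEK293H UAS-bla reporter cells; 17 h incubation at 37 C. Read-out: LiveBLAzer FRET substrate, 2 h at room temperature, fluorescence intensity.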

[14] = biological target: Bile acid receptor (Homo sapiens) (UniProt Q96RI1); experiment: qHTS assay to identify small molecule antagonists of the farnesoid-X-receptor (FXR) signaling pathway (AID 743217; active = well fitted inhibition curve with a large enough effect in the signal ratio in the repeat runs, not every such curve was filed as active; the % refers to the signal ratio)
In short: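 Antagonist mode: chenodeoxycholic acid at 50 uM final stimulates a UAS-driven beta-lactamase reporter in HEK 293T FXR-bla cells during 16 h, 37C compound exposure. Read-out is FRET substrate fluorescence after 2 h at room temperature.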

[15] = qHTS assay to identify small molecule agonists of the farnesoid-X-receptor (FXR) signaling pathway - cell viability counter screen (AID 743218); note: nearly all actives have a fitted effect of over 45% in size
In short: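 Viability counter screen in the same wells: CellTiter-Glo luminescence, 30 min room-temperature incubation, measured after the beta-lactamase read. Cells were GeneBLAzer FXR-UAS-bla HEK 293T, compound-treated 16 h at 37C.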

[16] = biological target: Bile acid receptor (Homo sapiens) (UniProt Q96RI1); experiment: qHTS assay to identify small molecule agonists of the farnesoid-X-receptor (FXR) signaling pathway (AID 743220; active = well fitted activation curve with a large enough effect in the signal ratio in the repeat runs, not every such curve was filed as active; the % refers to the signal ratio)
In short: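 FXR-UAS-bla HEK 293T cells carrying a UAS-driven beta-lactamase reporter were plated for 5 h at 37C/5% CO2, then exposed to DMSO-dissolved Tox21 10K compounds for 16 h at 37C. A LiveBLAzer B/G FRET substrate was loaded for 2 h at room temperature before fluorescence reading.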

[17] = qHTS assay to identify small molecule antagonists of the farnesoid-X-receptor (FXR) signaling pathway - cell viability counter screen (AID 743221; active = well fitted cell-killing curve with a large enough effect in the repeat runs, not every such curve was filed as active; note: nearly all actives have a fitted effect of over 50% in size)
In short: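 Multiplexed counter screen: viability of FXR-bla HEK 293T cells under agonist stimulation by chenodeoxycholic acid (50 uM, final) and test compound for 16 h at 37 C, measured by CellTiter-Glo luminescence in the reporter wells.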

[18] = biological target: Vitamin D3 receptor (Homo sapiens) (UniProt P11473); experiment: qHTS assay to identify small molecule agonists of the vitamin D receptor (VDR) signaling pathway (AID 743222; calls by dose curve)
In short: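 Agonist mode, beta-lactamase reporter: fluorescence from LiveBLAzer B/G FRET substrate (2 h, room temperature) read after 16 h compound treatment at 37 C of VDR-bla cells, which were pre-incubated 4 h after seeding.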

[19] = biological target: Vitamin D3 receptor (Homo sapiens) (UniProt P11473); experiment: qHTS assay to identify small molecule antagonists of the vitamin D receptor (VDR) signaling pathway (AID 743223; active = well fitted inhibition curve with a large enough effect in the signal ratio in the repeat runs, not every such curve was filed as active; the % refers to the signal ratio)
In short: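 Cells carrying a VDR-driven beta-lactamase reporter (VDR-bla) were co-treated with compound and 3 nM final 1alpha,25-dihydroxyvitamin D3 for 16 h at 37C; reporter activity was measured as FRET substrate fluorescence after 2 h at room temperature.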

[20] = qHTS assay to identify small molecule that activate the aryl hydrocarbon receptor (AhR) signaling pathway - cell viability counter screen (AID 743086);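 note: HepG2 liver cells carrying the AhR DRE luciferase reporter; series mostly up to about 70 µM; nearly all actives have a fitted effect of over 45% in size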
In short: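 HepG2-AhR-luc (HG2L7.5c1) cells, 4000/well, were preincubated 5 h at 37C, exposed to compound in qHTS format for 24 hr at 37C, then given CellTiter-Fluor for 30 min; viability was read as fluorescence in the reporter wells.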

Measured: Potency

Sequence of Peroxisome proliferator-activated receptor gamma (Homo sapiens) (P37231 whole entry, looked up): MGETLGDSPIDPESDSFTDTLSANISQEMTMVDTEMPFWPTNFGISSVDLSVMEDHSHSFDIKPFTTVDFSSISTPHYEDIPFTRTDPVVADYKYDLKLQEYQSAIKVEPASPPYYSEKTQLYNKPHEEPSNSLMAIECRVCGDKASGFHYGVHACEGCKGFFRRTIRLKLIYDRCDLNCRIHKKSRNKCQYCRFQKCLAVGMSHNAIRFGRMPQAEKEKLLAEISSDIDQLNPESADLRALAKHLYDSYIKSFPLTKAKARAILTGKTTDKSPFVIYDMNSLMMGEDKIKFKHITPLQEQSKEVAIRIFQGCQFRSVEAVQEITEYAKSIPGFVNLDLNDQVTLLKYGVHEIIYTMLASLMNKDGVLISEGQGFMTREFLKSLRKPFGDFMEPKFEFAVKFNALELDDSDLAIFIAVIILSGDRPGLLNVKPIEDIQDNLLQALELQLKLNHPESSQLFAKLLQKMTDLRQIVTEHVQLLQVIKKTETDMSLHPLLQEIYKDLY
Sequence of Peroxisome proliferator-activated receptor delta (Homo sapiens) (Q03181 whole entry, looked up): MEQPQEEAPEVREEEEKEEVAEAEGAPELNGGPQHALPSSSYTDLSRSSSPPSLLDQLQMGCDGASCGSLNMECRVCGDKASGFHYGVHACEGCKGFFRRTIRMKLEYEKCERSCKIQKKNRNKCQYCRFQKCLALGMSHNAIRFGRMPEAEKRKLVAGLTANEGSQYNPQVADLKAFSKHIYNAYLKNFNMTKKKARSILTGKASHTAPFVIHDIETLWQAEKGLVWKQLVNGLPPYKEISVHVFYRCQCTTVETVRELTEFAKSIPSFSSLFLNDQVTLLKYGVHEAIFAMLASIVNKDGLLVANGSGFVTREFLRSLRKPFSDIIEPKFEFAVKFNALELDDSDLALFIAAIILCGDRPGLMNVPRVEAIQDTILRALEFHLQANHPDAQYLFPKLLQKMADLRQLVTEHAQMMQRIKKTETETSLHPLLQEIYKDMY
Sequence of Bile acid receptor (Homo sapiens) (Q96RI1 whole entry, looked up): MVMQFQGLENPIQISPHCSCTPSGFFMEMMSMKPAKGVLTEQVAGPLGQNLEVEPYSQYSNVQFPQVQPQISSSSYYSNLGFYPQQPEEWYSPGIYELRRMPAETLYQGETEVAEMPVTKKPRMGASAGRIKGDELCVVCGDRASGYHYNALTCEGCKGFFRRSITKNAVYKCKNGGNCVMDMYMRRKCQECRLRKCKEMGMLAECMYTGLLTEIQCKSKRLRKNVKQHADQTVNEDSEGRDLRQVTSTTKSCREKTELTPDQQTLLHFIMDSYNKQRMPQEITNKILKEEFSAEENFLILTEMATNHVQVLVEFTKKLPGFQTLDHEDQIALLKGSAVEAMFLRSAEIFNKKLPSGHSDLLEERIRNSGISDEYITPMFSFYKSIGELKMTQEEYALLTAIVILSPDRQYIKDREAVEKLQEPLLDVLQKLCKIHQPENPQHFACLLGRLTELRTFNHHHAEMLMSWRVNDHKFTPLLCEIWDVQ
Sequence of Aryl hydrocarbon receptor (Homo sapiens) (P35869 whole entry, looked up): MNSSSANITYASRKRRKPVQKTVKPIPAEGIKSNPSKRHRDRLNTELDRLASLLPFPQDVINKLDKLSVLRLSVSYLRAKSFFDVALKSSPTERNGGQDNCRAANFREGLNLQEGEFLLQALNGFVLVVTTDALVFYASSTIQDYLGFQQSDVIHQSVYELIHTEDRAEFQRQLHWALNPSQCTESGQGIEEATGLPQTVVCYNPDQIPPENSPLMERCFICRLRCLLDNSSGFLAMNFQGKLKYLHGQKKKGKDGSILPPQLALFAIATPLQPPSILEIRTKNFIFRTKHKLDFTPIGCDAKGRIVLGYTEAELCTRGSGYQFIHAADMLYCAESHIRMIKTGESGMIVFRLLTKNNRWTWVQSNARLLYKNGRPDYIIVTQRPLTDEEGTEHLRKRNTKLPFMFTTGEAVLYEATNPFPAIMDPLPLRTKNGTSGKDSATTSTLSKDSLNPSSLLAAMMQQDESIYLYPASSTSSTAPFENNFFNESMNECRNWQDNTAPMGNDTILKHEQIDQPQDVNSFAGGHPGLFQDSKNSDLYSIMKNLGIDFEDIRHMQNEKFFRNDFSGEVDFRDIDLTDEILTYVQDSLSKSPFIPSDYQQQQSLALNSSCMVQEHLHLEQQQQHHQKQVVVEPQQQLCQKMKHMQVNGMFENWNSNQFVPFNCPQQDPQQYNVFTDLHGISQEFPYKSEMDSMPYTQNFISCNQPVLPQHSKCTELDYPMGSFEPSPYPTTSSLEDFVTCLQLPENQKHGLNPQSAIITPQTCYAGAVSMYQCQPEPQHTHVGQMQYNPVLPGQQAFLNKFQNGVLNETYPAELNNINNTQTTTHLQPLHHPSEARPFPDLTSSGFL
Sequence of Vitamin D3 receptor (Homo sapiens) (P11473 whole entry, looked up): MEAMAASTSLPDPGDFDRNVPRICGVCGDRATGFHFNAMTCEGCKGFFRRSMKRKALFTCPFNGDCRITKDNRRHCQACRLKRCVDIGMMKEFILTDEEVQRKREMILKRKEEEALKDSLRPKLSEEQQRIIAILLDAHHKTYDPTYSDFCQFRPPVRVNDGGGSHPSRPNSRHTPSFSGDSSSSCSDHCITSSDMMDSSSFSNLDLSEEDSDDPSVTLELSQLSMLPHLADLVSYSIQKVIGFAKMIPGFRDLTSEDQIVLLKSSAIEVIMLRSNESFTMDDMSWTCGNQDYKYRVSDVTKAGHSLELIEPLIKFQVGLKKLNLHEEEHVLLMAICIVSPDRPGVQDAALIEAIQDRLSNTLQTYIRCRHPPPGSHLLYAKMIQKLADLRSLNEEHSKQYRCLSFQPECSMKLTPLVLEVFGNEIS

Cc1ncc(CO)c(CO)c1O
inactive: [1] | [2] | [3] | [4] | [5] | [6] | [7] | [8] | [9] | [10] | [11] | [12] | [13] | [14] | [15] | [16] | [17] | [18] | [19]

Cc1ccc(C(C)C)cc1
inactive: [1] | [2] | [3] | [4] | [5] | [6] | [7] | [8] | [9] | [10] | [12] | [13] | [14] | [15] | [16] | [17] | [18] | [19]

OB(O)O
inactive: [1] | [20] | [3] | [4] | [6] | [7] | [8] | [9] | [10] | [12] | [13] | [14] | [15] | [16] | [17] | [18] | [19]

CC[N+](CC)(CC(=O)Nc1c(C)cccc1C)Cc1ccccc1
inactive: [1] | [20] | [3] | [4] | [5] | [6] | [7] | [8] | [10] | [12] | [15] | [17]

C[Si](C)(C)N[Si](C)(C)C
inactive: [1] | [20] | [3] | [4] | [5] | [6] | [7] | [9] | [10] | [12] | [15] | [17] | [18]

Nc1cccc(C(F)(F)F)c1
inactive: [1] | [2] | [3] | [5] | [7] | [8] | [9] | [10] | [11] | [12] | [13] | [14] | [15] | [16] | [17]

OCC(CO)(CO)CO
inactive: [1] | [20] | [3] | [4] | [5] | [6] | [7] | [8] | [9] | [10] | [12] | [13] | [15] | [17] | [18] | [19]

CC(=O)CC(=O)N(C)C
inactive: [1] | [20] | [5] | [6] | [7] | [8] | [9] | [10] | [12] | [13] | [14] | [15] | [16] | [17] | [18] | [19]

CCCOC(=O)NCCCN(C)C
inactive: [1] | [2] | [3] | [4] | [5] | [7] | [10] | [12] | [15] | [17] | [18] | [19]
